This is an account of results in PubChem BioAssay (Tox21).

Several values for one entry are separate records, joined by “and”; a condition that tells them apart may be missing. Equal entries are not always repeated. Results filed as inconclusive are left out. Entries that show only a call come without a potency. A number with no mark means an inactive call. Activity calls are given as the source filed them. Calls follow the shape of the dose curve; as a rule, active = well fitted inhibition curve with a large enough effect in the repeat runs; inconclusive = weak or mixed curves; inactive = no such curve, though single readings can be large or run the other way.
Potency is read from the fitted curve at half-maximal effect.

Cytochrome P450 3A4 (Homo sapiens), sequence (P08684 whole entry, looked up): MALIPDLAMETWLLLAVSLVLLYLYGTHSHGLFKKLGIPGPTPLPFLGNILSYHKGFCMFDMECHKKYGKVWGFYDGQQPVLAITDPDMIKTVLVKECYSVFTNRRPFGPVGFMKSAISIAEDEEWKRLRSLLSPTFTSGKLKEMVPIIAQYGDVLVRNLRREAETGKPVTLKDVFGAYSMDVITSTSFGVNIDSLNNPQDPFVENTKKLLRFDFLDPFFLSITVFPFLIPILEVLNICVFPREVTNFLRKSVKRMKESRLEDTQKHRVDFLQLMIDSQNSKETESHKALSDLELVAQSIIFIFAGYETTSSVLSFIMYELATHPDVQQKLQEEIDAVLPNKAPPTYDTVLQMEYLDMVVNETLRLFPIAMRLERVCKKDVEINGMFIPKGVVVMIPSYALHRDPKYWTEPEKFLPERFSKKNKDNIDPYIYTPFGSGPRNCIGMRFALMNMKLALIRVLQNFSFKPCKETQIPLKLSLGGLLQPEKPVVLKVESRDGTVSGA

This assay concerns the target Cytochrome P450 3A4 (Homo sapiens) (UniProt P08684). In words: Cytochrome P450 Family 3 Subfamily A Member 4 (CYP3A4) small molecule antagonists: luciferase reporter qHTS assay (AID 1671201). Also: nearly all actives have a fitted effect of over 50% in size. To be noted: P450-Glo CYP3A4 enzyme, luciferin luminescence, 1 h; series mostly up to 115 µM; activity change, negative = inhibition: at the top concentration. The source says: National Center for Advancing Translational Sciences [NCATS]
U.S. Environmental Protection Agency [EPA]
National Institutes of Environmental Health Sciences [NIEHS]
National Toxicology Program [NTP]
U.S. Food and Drug Administration [FDA]
Cytochrome P450 (CYP) enzymes are membrane-bound hemeproteins that play a key role in metabolism of drugs and xenobiotics. Evaluation of the effect of chemicals on CYP isozymes is useful to minimize the adverse drug reactions and toxicities in drug development process. Tox21 chemicals were tested for their effect on CYP enzyme activities by using P450-Glo (TM) screening systems (Promega Corporation, Madison, WI). These systems provide a luminescent method containing proluciferin substrates and are converted to luciferin products by CYP isozymes. The luciferin products formed are detected with a luciferin detection reagent, and the amount of light produced is proportional to CYP activity. P450-Glo (TM) CYP3A4 screening system (Catalog. No. V9910) was used to detect the compounds that interfere in CYP3A4 activity. The positive control compound used for CYP3A4 assay is ketoconazole (Sigma-Aldrich, St. Louis, MO).
Tox21 Assay Protocol Summary:
Two ul of enzyme-substrate mix was dispensed into medium binding white/solid 1536-well plates (Greiner Bio-One North America Inc., Monroe, NC) using a BioRaptr Flying Reagent Dispenser (FRD, Beckman Coulter, Brea, CA). Compounds dissolved in DMSO and positive control (ketoconazole) were transferred to the assay plates at 23 nl using a Pintool station (Wako, San Diego, CA). The assay plates were incubated at room temperature for 10 min. Then 2 ul of NADPH regeneration solution was added to each well of the assay plates using an FRD and incubated at room temperature for 1 h. The reaction was stopped by adding 4 ul of detection reagent using an FRD and after 20 min incubation at room temperature the luminescence signal was measured using a ViewLux plate reader (Perkin Elmer, Shelton, CT). Data were expressed as relative luminescence units.
On to `CCCCCCCCCCO`, for which the Potency entry was “inactive”.

Turning to `CCO[Si](CCC#N)(OCC)OCC`, the Potency entry is “inactive”.

On to `C=CC(C)CCCC(C)(C)O` (stereo not given), for which the “activity change, negative = inhibition” value was 15.7%.

For the molecule `OC1C(O)C(O)C(O)C(O)C1O` (stereo not given), the Potency entry was “inactive”.

Consider `OCc1ccccc1`, for which the Potency result is “inactive”.

As for `COc1ccc(CCC(C)=O)cc1`, the Potency entry was “inactive”.

Regarding `CC(=O)OCCOC(C)=O`, the Potency entry was “inactive”.

In the case of `OCc1cccc(Oc2ccccc2)c1`, the Potency entry was “inactive”.

In the case of `Cc1ccc2ncccc2c1`, the Potency entry is “inactive”.

With `CC(C)OC(=O)COc1ccc(Cl)cc1Cl`, the Potency result is “inactive”.

Regarding `CCCCCCCCCCCCCCCCO`, the Potency result was “inactive”.

For the molecule `COC(=O)c1cccnc1`, the Potency entry was “inactive”.

For `CCNC(=S)NCC`, the Potency entry was “inactive”.

For `CCCCCCCCCCCC(=O)OC`, the Potency entry is “inactive”.

As for `O=C(O)c1ccccc1C(=O)O`, the Potency result is “inactive”.

For `Cc1ccc([N+](=O)[O-])cc1S(=O)(=O)O`, the Potency entry was “inactive”.

With `C=CCCCCCCCCC(=O)O`, the Potency entry was “inactive”.

In the case of `O=C1CCCC1`, the Potency result was “inactive”.

Regarding `N#Cc1ccccc1`, the Potency entry was “inactive”.

`C=C(C)C(=O)OCC(C)C`: the Potency entry was “inactive”.

As for `CCNc1ccccc1`, the Potency result was “inactive”.

`Cc1ccc(C(C)C)c(O)c1`: the Potency result is “inactive”.

Regarding `CC(=O)CC(C)(C)O`, the Potency entry is “inactive”.

`CCCCCCCCCCN`: the Potency entry is “inactive”.

`CC1(C)CC(N)CC(C)(CN)C1` (stereo not given): the Potency was 5.73 µM (active) and 4.48 µM (active).

In the case of `CCOC(=O)n1ccn(C)c1=S`, the Potency result is “inactive”.

Consider `CNC(=O)Oc1ccc2c(c1)[C@]1(C)CCN(C)[C@@H]1N2C`, for which the “activity change, negative = inhibition” value was -4.74% [at 52.9 µM].

Consider `CC(=O)Oc1ccc(C)cc1`, for which the Potency result is “inactive”.

Consider `CNC(=S)N(C)C`, for which the Potency result is “inactive”.

In the case of `C=CC[N+](C)(C)CC=C`, the Potency entry is “inactive”.

On to `CCOCCOCCOCCO`, for which the Potency result is “inactive”.

For `CC(C)c1cccc(C(C)C)c1`, the Potency result was “inactive”.

As to `c1ccc2c(c1)Cc1ccccc1-2`, the Potency entry is “inactive”.

With `CCCCCC(=O)O`, the Potency entry was “inactive”.

`N[C@H](Cc1c[nH]c2ccccc12)C(=O)O`: the Potency result was “inactive”.

For the molecule `CC(C)CCCCCCCOC(=O)CCCCC(=O)OCCCCCCCC(C)C`, the Potency entry is “inactive”.

On to `C=C(C)CNCC`, for which the Potency entry is “inactive”.

With `CN/C(=C\[N+](=O)[O-])NCCSCc1csc(CN(C)C)n1`, the “activity change, negative = inhibition” value is -1.18% [at 52.9 µM].

As to `CCc1ccccc1CC`, the Potency result is “inactive”.

With `O=C(O)c1ccc(S(=O)(=O)N(Cl)Cl)cc1`, the Potency result is “inactive”.
